We go through eight compounds from PubChem BioAssay (EPA / NIEHS).

For experiment [1], the target named is mouse Estrogen Receptor alpha (Era), Esr1 (gene 13982) (UniProt P19785). Kind of experiment: NVS_NR_mERa: NovaScreen (NVS) Nuclear Receptor Binding Assay for mouse Estrogen Receptor alpha (Era) (AID 2283378; active means hit-call score of the fitted dose curve at least 0.9, where 1 is the maximum;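 further: hit means loss of bound radioligand signal relative to DMSO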). In short, it runs like this: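 Measurements come from scintillation counting after filtration, taken 18 hours after chemicals were added to a cell-free mouse Era preparation with radioligand. Screening was duplicate at 25 uM, with concurrent positive and negative controls and confirmatory concentration series for actives.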
mouse Estrogen Receptor alpha (Era), Esr1 (gene 13982), sequence (P19785 whole entry, looked up): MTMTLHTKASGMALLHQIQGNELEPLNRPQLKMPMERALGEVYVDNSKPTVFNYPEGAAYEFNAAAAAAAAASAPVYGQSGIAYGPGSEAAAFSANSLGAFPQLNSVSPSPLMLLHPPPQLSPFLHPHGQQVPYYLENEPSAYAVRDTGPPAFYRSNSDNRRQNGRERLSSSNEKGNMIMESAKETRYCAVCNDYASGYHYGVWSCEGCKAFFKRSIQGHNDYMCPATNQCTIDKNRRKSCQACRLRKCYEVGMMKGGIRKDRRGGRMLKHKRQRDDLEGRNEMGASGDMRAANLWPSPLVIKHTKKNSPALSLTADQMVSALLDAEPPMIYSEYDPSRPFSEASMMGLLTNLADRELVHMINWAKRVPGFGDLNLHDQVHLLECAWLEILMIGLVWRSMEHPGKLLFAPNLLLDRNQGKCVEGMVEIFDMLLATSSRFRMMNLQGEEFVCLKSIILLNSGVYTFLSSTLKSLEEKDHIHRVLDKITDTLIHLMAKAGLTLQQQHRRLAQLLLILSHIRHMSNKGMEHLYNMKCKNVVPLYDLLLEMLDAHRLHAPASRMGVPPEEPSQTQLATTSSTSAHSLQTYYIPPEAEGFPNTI

Experiment [2] in a line: NVS_IC_rCaBTZCHL: NovaScreen (NVS) Ion Channel Assay for Calcium Channel, Type L, Benzothiazepine Site (CaBTZCHL) (AID 2283337; active means hit-call score of the fitted dose curve at least 0.9, where 1 is the maximum). In short, it runs like this: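 Radioligand displacement at the benzothiazepine site using rat cortical membranes; bound label measured by filtration and scintillation counting 1.5 h after dosing. Single-point 25 uM in duplicate, then concentration series; DMSO baseline.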

Experiment [3] has as its target Sodium channel protein type 1 subunit alpha (Rattus norvegicus) (UniProt P04774). Kind of experiment: NVS_IC_rNaCh_site2: NovaScreen (NVS) Ion Channel Assay for rat Sodium Channel, Site 2 (NaCh) (AID 2283322; active means hit-call score of the fitted dose curve at least 0.9, where 1 is the maximum;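 further: hit means loss of radioligand binding signal relative to DMSO so AC50 marks displacement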). In short, it runs like this: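 Membranes: rat forebrain. Format: competitive radioligand displacement, filter separation, scintillation readout, 1 h exposure. Primary screen in duplicate at 25 uM; actives retested in concentration series.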

Experiment [4] deals with Glucocorticoid receptor (Homo sapiens) (UniProt P04150). Kind of experiment: NVS_NR_hGR: NovaScreen (NVS) Nuclear Receptor Binding Assay for human Glucocorticoid Receptor (GR) (AID 2283363; active means hit-call score of the fitted dose curve at least 0.9, where 1 is the maximum;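 on AC50: activity is loss of specific radioligand binding signal relative to DMSO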). The method in brief:
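Cell-free radioligand displacement assay on extracted human GR, read 16 h after dosing by filter-based scintillation counting. Screened in duplicate at 25 uM, then concentration series for actives; loss of signal versus DMSO baseline.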

Experiment [5] in a line: CEETOX_H295R_11DCORT: CeeTox H295R High-throughput Steroidogenesis Assay for 11-Deoxycortisol (11DCORT) (AID 2283432).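 On AC50: 11-deoxycortisol secreted into the medium measured by LC-MS/MS.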 The conditions noted are these: actives raise or lower the signal. In short, it runs like this:
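Human adrenal H295R cells were prestimulated with 10 uM forskolin for 48 h, then exposed to test chemical (0.1% DMSO final) for 48 h. Medium 11-deoxycortisol was quantified by MTBE extraction and HPLC-MS/MS; bidirectional fitting relative to DMSO.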

Experiment [6] is described as follows: CEETOX_H295R_CORTIC: CeeTox H295R High-throughput Steroidogenesis Assay for Corticosterone (CORTIC) (AID 2283437).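 Further: corticosterone secreted into medium quantified by mass spectrometry.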 The conditions noted are these: actives raise or lower the signal. The method in brief:
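H295R adrenal cells prestimulated 48 hours with 10 uM forskolin, then exposed 48 hours to chemical in 0.1% DMSO. Corticosterone in medium measured by HPLC-MS/MS after MTBE extraction; MTT viability in the same wells; bidirectional fit versus DMSO.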

Experiment [7] can be described thus: CEETOX_H295R_CORTISOL: CeeTox H295R High-throughput Steroidogenesis Assay for Cortisol (AID 2283438).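 Further: cortisol secreted into medium quantified by LC-MS/MS.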 The conditions noted are these: actives raise or lower the signal. The method in brief:
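Forskolin-primed H295R cells (10 uM, 48 h) treated 48 h with test chemical in 0.1% DMSO. Cortisol in medium quantified by MTBE extraction and HPLC-MS/MS; bidirectional fit vs DMSO, MTT viability in same wells.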

Experiment [8] can be described thus: CEETOX_H295R_DOC: CeeTox H295R High-throughput Steroidogenesis Assay for DOC (AID 2283439). Particulars: actives raise or lower the signal. In short, it runs like this: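 H295R cells prestimulated 48 h with 10 uM forskolin, then exposed 48 h to test chemical (0.1% DMSO final). Medium 11-deoxycorticosterone measured by HPLC-MS/MS after MTBE extraction; bidirectional fit vs DMSO, viability checked by MTT in same wells.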

The nature of experiment [9]: CEETOX_H295R_ESTRADIOL: CeeTox H295R High-throughput Steroidogenesis Assay for Estradiol (AID 2283440).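 Further: estradiol secreted into medium quantified by LC-MS/MS after dansyl derivatisation.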 The conditions noted are these: actives raise or lower the signal. In short, it runs like this:
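Readout is estradiol in conditioned medium, quantified by reverse-phase HPLC-MS/MS against a 7-point standard curve. Cells: H295R, forskolin-stimulated, then dosed 48 h in 0.1% DMSO; activity fitted in both directions relative to DMSO.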

Experiment [10] in a line: CEETOX_H295R_ESTRONE: CeeTox H295R High-throughput Steroidogenesis Assay for Estrone (AID 2283441).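 Further: estrone secreted into medium measured by LC-MS/MS after dansyl derivatization.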 Particulars: actives raise or lower the signal. In short, it runs like this: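 H295R cells prestimulated 48 h with 10 uM forskolin, then exposed 48 h to chemicals in 0.1% DMSO final; estrone in medium extracted with MTBE, dansyl-derivatized, quantified by HPLC-MS/MS; bidirectional fitting versus DMSO, viability by MTT.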

Experiment [11] deals with Sodium/Iodide Symporter (NIS), SLC5A5 (gene 6528). Nature of the experiment: CPHEA_Stoker_NIS_Inhibition_RAIU: CPHEA's Radioactive Iodide Uptake (RAIU) Assay for Sodium/Iodide Symporter (NIS) Inhibition, Stoker and Laws Labs (AID 2283841; active means hit-call score of the fitted dose curve at least 0.9, where 1 is the maximum). The method in brief: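 Iodide uptake read as CPM of intracellular 125I (final 329 pM) after 2 h room-temperature exposure in HEPES-buffered HBSS, pH 7.4. Human NIS-expressing HEK293T cells; six concentrations 0.001–100 uM, 0.5% DMSO, normalised to DMSO wells.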

The nature of experiment [12]: CPHEA_Stoker_NIS_Cytotoxicity: Cytotoxicity Assessment for CPHEA's Radioactive Iodide Uptake (RAIU) Assay for Sodium/Iodide Symporter (NIS) Inhibition, Stoker and Laws Labs (AID 2283897; active means hit-call score of the fitted dose curve at least 0.9, where 1 is the maximum;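 on AC50: active means loss of ATP signal versus DMSO meaning cytotoxicity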). The method in brief:
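CellTiter-Glo ATP luminescence gauged viability in HEK293T cells expressing human NIS after 2 h chemical exposure. Concentrations ran 0.001–100 uM in 0.5% DMSO; DMSO served as baseline for the loss-of-signal fit.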

Experiment [13] is described as follows: CCTE_Shafer_MEA_acute_burst_duration_mean: CCTE's Neural Acute Assay for Mean Burst Duration, Shafer Lab (AID 2284014).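 Further: hits are decreases in mean burst duration relative to DMSO controls.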 The method in brief:
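Rat primary cortical neurons on 48-well MEA, treated at DIV 13 or 15 with 0.03-40 uM in at least 3 wells. Value is percent change in mean burst duration, comparing 40 min recordings at 37 C before and during exposure.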

Experiment [14] in a line: CCTE_Shafer_MEA_acute_per_burst_spike_number_mean: CCTE's Neural Acute Assay for Average Number of Spikes Per Burst, Shafer Lab (AID 2284015).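 Further: hits are decreases in mean spikes per burst versus baseline.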 In short, it runs like this:
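Percent change in mean spikes per single-electrode burst is compared between a 40 min baseline and a 40 min recording with compound (0.03-40 uM). Cultures were rat cortical neurons on MEA plates at DIV 13 or 15, recorded at 37 C, with DMSO as the negative control.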

The nature of experiment [15]: CCTE_Shafer_MEA_acute_interburst_interval_mean: CCTE's Neural Acute Assay for Mean Interburst Interval, Shafer Lab (AID 2284016).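 Further: percent change of mean interburst interval versus each well's own pre-dose baseline; curves fitted for decrease in interburst interval relative to DMSO.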 In short, it runs like this: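 Percent change in mean single-electrode interburst interval was calculated per well from 40 min recordings before and after compound (0.03-40 uM). Recordings were made at 37 C on rat cortical cultures at DIV 13 or 15, with spikes detected at 8x rms threshold.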

Experiment [16] in a line: CCTE_Shafer_MEA_acute_burst_percentage_mean: CCTE's Neural Acute Assay for Percentage of Spikes in a Burst, Shafer Lab (AID 2284017).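 On AC50: curve fitted for loss of signal so potency reflects decreased burst percentage.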 In short, it runs like this: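 Well-level mean burst percentage from a 40-min recording after compound (0.03-40 uM) expressed as percent change from a 40-min baseline at 37C. Cultures: primary rat cortical neurons on MEA, dosed on DIV 13 or 15; fitted downward relative to DMSO.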

The nature of experiment [17]: CCTE_Shafer_MEA_acute_burst_percentage_std: CCTE's Neural Acute Assay for Standard Deviation of Burst Percentage, Shafer Lab (AID 2284018).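 Further: fitted in the negative direction so actives lower burst percentage SD.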 The method in brief: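 Rat primary cortical neurons on 48-well MEAs, DIV 13 or 15, 37 C. 40-min baseline then 40-min recording with compound (0.03-40 uM); well-level SD of per-electrode burst spike percentage, expressed as percent change from baseline.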

The nature of experiment [18]: CCTE_Shafer_MEA_acute_per_network_burst_electrodes_number_mean: CCTE's Neural Acute Assay for Mean Number of Electrodes in a Network Burst, Shafer Lab (AID 2284021).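 Further: curves fitted for decreases only so hits reduce electrodes per burst.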 In short, it runs like this:
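Percent change from baseline in average electrode count per network burst, rat cortical cultures on 48-well MEAs; 40-min recordings each side of exposure, DIV 13 or 15; threshold 8x rms noise; DMSO as negative control.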

Experiment [19] can be described thus: CCTE_Shafer_MEA_acute_synchrony_index: CCTE's Neural Acute Assay for Synchrony, Shafer Lab (AID 2284027).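 Further: network synchrony index of spontaneous spiking in primary rat cortical neurons on MEAs; fitted for loss of signal so actives lower synchrony relative to DMSO.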 The method in brief:
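Primary rat cortical neurons on 48-well MEAs, dosed at 0.03–40 uM on DIV 13 or 15. Spikes are recorded for 40 min at 37C before and after exposure, and synchrony index (0–1) is expressed as percent change from baseline per well.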

Experiment [20] can be described thus: CCTE_Shafer_MEA_acute_LDH: CCTE's Lactate Dehydrogenase Assay for Cytotoxicity in the Neural Acute Assay, Shafer Lab (AID 2284086; active means hit-call score of the fitted dose curve at least 0.9, where 1 is the maximum;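 further: active means LDH release rises above DMSO vehicle level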). The method in brief: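 Medium from rat cortical neuron MEA cultures sampled right after the 40 min compound-exposure recording; released LDH measured by absorbance at 490 nm. Analyzed as signal gain relative to DMSO.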

Where “and” joins values, the source holds several entries; their conditions need not be identical. Identical values can stand only once. Records with an inconclusive call do not appear. Calls of active or inactive are those of the source. How the source made its calls, unless noted: active means hit-call score of the fitted dose curve at least 0.9, where 1 is the maximum; inactive means score below 0.9.

Glucocorticoid receptor (Homo sapiens), sequence (P04150 whole entry, looked up): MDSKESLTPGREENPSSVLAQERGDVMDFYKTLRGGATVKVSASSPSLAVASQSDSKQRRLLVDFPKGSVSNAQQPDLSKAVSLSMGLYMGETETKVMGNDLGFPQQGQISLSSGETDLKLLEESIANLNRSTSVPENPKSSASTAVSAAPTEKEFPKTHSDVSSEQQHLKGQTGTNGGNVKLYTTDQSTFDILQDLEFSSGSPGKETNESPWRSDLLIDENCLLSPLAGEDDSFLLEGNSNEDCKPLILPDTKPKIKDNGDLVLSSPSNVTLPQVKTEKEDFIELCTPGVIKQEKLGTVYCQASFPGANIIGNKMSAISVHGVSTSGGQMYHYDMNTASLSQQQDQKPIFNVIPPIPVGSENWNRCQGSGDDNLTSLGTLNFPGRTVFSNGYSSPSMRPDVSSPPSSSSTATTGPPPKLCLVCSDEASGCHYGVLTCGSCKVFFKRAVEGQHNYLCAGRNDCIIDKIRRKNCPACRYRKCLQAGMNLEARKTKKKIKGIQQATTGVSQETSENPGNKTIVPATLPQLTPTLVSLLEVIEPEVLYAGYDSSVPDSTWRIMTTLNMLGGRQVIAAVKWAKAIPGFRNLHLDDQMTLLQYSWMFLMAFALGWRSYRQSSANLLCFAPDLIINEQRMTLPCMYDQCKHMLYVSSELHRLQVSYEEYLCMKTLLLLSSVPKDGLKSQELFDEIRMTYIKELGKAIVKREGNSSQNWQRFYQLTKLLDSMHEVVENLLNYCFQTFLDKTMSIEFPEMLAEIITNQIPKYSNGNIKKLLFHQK

`O=C(O)c1cc[c]([Hg][Cl])cc1`: the call in [1] was inactive.
Turning to `O=C(O)CCCc1ccc(N(CCCl)CCCl)cc1`, in experiment [2], the outcome was inactive.
For the compound `CC(C)(C)C(O)C(Oc1ccc(-c2ccccc2)cc1)n1cncn1` (stereo not given), the compound was classed as inactive in experiment [3], in experiment [4], in [6], in experiment [7], in [8] and in experiment [9]. The call in experiment [10] was inactive. Moreover, in experiment [5], the concentration at half-maximal activity (AC50) is 0.0464 µM (active).
Regarding `O=[N+]([O-])O`, the outcome in experiment [11], in experiment [12], in [13], in experiment [14], in experiment [15] and in experiment [16] was inactive. Also, the outcome in experiment [17], in experiment [18], in experiment [19] and in experiment [20] was inactive.
Turning to `c1ccc(Nc2ccc3ccccc3c2)cc1`, the outcome in [2], in experiment [5], in [6], in [7], in experiment [8] and in experiment [9] was inactive. The outcome in experiment [10] was inactive.
Regarding `Oc1ccc(C2(c3ccc(O)cc3)c3ccccc3-c3ccccc32)cc1`, the concentration at half-maximal activity (AC50) is 0.432 µM (active) in experiment [1]; 20.5 µM (active) in experiment [14]; 24.8 µM (active) in experiment [16]; 22.8 µM (active) in experiment [17]; 25.4 µM (active) in experiment [19]. The result in experiment [13], in experiment [15], in experiment [18] and in experiment [20] was inactive.
`CC(C)(c1cc(Cl)c(O)c(Cl)c1)c1cc(Cl)c(O)c(Cl)c1`: the AC50 in experiment [4] was 544 nM (active) and 146 nM (active); in experiment [11] it was 9.92 µM (active); in [12] it was 81.3 µM (active).
Consider `CCc1cc(C)cc(CC)c1-c1c(OC(=O)C(C)(C)C)n2n(c1=O)CCOCC2`, for which the outcome in experiment [3] was inactive.

As a reminder, the AC50 is the concentration giving half of the maximal activity seen.
